SARS PLpro yeast – SARS-CoV PLP inhibition in yeast; S. cerevisiae expressing SARS-CoV PLpro, growth rescue; Potency, µM (doses to about 32.9 µM), actives largely listed as activators; actives 0.19% (n = 330,000); AID 485353; note: nearly all actives have a fitted effect of over 55% in size
Pf growth 96h – P. falciparum growth inhibition at 96 hours; P. falciparum luciferase reporter growth, 96 h; actives 6.9% (n = 320,000); AID 504834; Potency, µM (highest dose often 28.7 µM), most hits filed as inhibitors; active = well fitted inhibition curve with a large enough effect; inconclusive = small, poorly fitted or top-dose-only effect, or another doubt; inactive = no such curve, though single readings can be large or run the other way
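Cell-based qHTS: luciferase-tagged P. falciparum in erythrocytes (2% hematocrit, 0.05% parasitemia final) incubated with compounds for 96 hours, 37 C, 5% CO2; luciferase detection reagent then added and luminescence measured.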
NS1 inh – influenza NS1 inhibition | Potency, µM (series often up to 46.1 µM) | actives 0.4% (n = 270,000); note: actives are rising curves; nearly all actives have a fitted effect of over 50% in size
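Compounds were scored for reversing the slow growth caused by influenza A NS1 in S. cerevisiae, measured by optical density at 600 nm. Assay medium contained 2% galactose at pH 6.0; NS1-free yeast of the same strain were the positive control.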
Shiga toxin inh – blocks Shiga toxin action in Vero cells; Vero cells, Shiga toxin protein synthesis inhibition reporter; actives 9.2% (n = 290,000); inhibition, % at 38.7 µM; in the data active = inhibition mostly above about 28%, no sharp cut-off; inactive = mostly below about 43%
CHX counter – counter-screen for Shiga toxin inhibitors: cycloheximide protein synthesis inhibition; cell reporter, cycloheximide protein synthesis inhibition counterscreen; max response, %; actives 12% (n = 300,000); in the data active = max response mostly above about 13%, no sharp cut-off; inactive = mostly below about 14%; note: read at 38.3 µM for the half of the compounds with a filed dose
Pf growth 48h – inhibits P. falciparum growth in the first generation, 48 h; actives 5.9% (n = 310,000); Potency, µM (doses to about 28.7 µM), usual class: inhibitors; AID 504832; P. falciparum luciferase growth in erythrocytes, 48 h; active = well fitted inhibition curve with a large enough effect; inconclusive = small, poorly fitted or top-dose-only effect, or another doubt; inactive = no such curve, though single readings can be large or run the other way
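Cell-based growth assay: transgenic P. falciparum expressing firefly luciferase, cultured in red cells within RPMI 1640 containing 0.5% w/v Albumax, 24 mM bicarbonate and gentamycin. A drop in luciferase activity indicates inhibition.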
A number is an active result; 0 = inactive; ? = inconclusive; - = no result shown. Hits are enriched below; roughly 21% of the tested compounds scored in any of these assays. Unless noted, calls come from the whole dose curve.

SMILES	SARS PLpro yeast	Pf growth 96h	NS1 inh	Shiga toxin inh	CHX counter	Pf growth 48h
O=C(c1ccco1)N1CCN(Cc2csc(-c3ccccc3Cl)n2)CC1	0	0	0	83.2	50.1	0
Nc1[nH]nc2c1NN(c1ccc(Cl)cc1Cl)N2	0	0	0	82.5	48.3	0
CC1=CC(=C(C#N)c2nc3ccccc3s2)C=C(C)N1CC1CCCO1 (stereo not drawn)	0	2.9µM	-	0	0	?
CCOC(=O)c1cnc2c(C)cccc2c1Nc1cccc(C(=O)O)c1	0	0	0	0	0	0
Cc1ccc(COC(=O)c2cccc(S(=O)(=O)N3CCCCC3)c2)cc1	0	?	-	-	-	?
Cc1cc(Cl)ccc1N(CC(=O)NCCSCc1ccco1)S(C)(=O)=O	0	0	0	0	0	0
COc1ccccc1NS(=O)(=O)c1ccc2c(c1)N(C(C)=O)CC(C)S2 (stereo not drawn)	0	?	0	0	0	0
COc1ccccc1CNC(=O)CN1C(=O)COc2ccc(S(=O)(=O)NC3CCCC3)cc21	0	0	0	0	21.5	0
O=c1cc(CN2CCN(c3ccccc3)CC2)c2c(ccc3ccccc32)o1	0	10.4µM	0	0	0	13.1µM
C[C@H](NC(=O)c1ccco1)C(=O)Nc1cc(S(=O)(=O)N2CCCC2)ccc1OCC(F)(F)F	0	-	-	-	-	-
CCN(CC)c1ccc(C(=O)Nc2cccc(F)c2)cc1	0	0	0	0	27.8	0
CCOc1ccc(CCNC(=O)COC(=O)c2nccnc2N)cc1OCC	-	0	-	-	-	0
COC(=O)c1ccc(-c2noc(CN(C)CC3CCCCO3)n2)cc1 (stereo not drawn)	0	?	0	0	43	0
CC(Oc1ccc(-c2nccc(-c3ccccn3)n2)cc1)C(=O)NN (stereo not drawn)	0	0	?	0	0	0
CCc1ccc(NC(=O)CCn2c(=O)c3cccn3c3ccccc32)cc1	0	0	0	0	0	?
CCN(CC)C(=O)CSc1nnc(-c2ccccn2)n1-c1ccccc1OC	0	0	0	0	0	0
CC1CN(C(=O)COC(=O)c2cccc(S(=O)(=O)N3CCc4ccccc43)c2)CC(C)O1 (stereo not drawn)	0	-	-	-	-	-
Cc1ccc2ccc3cccc4ccc1c2c34	0	0	-	-	-	0
COc1ccc(-c2csc3nc(-c4cccnc4)nc(N4CCC(C(N)=O)CC4)c23)cc1OC	0	0	0	0	0	0
CCCC(=O)OC1CCS(=O)(=O)c2sccc21 (stereo not drawn)	0	0	0	0	0	0
O=Cc1cn(-c2ccccc2)nc1-c1ccc2c(c1)OCCO2	0	?	0	99	57	0
O=C(CCNC(=O)c1ccco1)Nc1ccc(SC(F)F)cc1	0	0	-	0	0	0
O=C(CN1CCc2ccccc21)NC(=O)NCc1ccco1	0	0	0	0	0	0
C[C@H]1[C@H](OC(=O)CCC(=O)NCc2ccc(C(=O)O)cc2)O[C@@H]2O[C@@]3(C)CC[C@H]4[C@H](C)CC[C@@H]1C24OO3	0	0.0033µM	0	0	0	0.0185µM
COc1ccc(C(CCN2CCOCC2)c2c(O)cc(OC)cc2OC)cc1 (stereo not drawn)	0	3.3µM	0	0	0	3.7µM
SMILES	SARS PLpro yeast	Pf growth 96h	NS1 inh	Shiga toxin inh	CHX counter	Pf growth 48h
CCn1cc(SCC(=O)NCC2CCCO2)c2ccccc21 (stereo not drawn)	0	0	0	0	6.6	0
COc1ccc(/C=N/NC(=O)c2ccc(CN3c4cccc5cccc(c45)S3(=O)=O)cc2)cc1	0	?	?	0	0	?
O=C(NC1=C(NC2CCS(=O)(=O)C2)C(=O)c2ccccc2C1=O)c1ccccc1 (stereo not drawn)	0	?	0	0	0	1.65µM
COc1ccc(/C=C/c2nc3ccccc3n2Cc2ccc(OC)c(OC)c2)cc1	0	0	0	57.1	70.4	0
O=C(O)c1ccc(NC(=O)c2cccc(NC(=O)c3cccs3)c2)cc1	0	0	0	0	0	0
COc1cccc(N2CCN(c3ccc4nnc(CCC(=O)Nc5ccc(F)cc5)n4n3)CC2)c1	0	?	0	0	0	?
CCN1CCN(S(=O)(=O)c2ccc(S(=O)(=O)N(CC)Cc3ccccc3)cc2)CC1	0	?	0	0	0	13µM
CCOCCCn1c(SC(C(=O)Nc2cc(C)ccc2C)c2ccccc2)nnc1-c1ccc(Cl)cc1 (stereo not drawn)	0	9.3µM	?	0	0	12µM
CCOc1cccc(OCCCNCCCOC)c1	0	?	0	0	0	0
Cc1onc(-c2c(Cl)cccc2Cl)c1/C(N)=N/OC(=O)C(C)(C)C	0	8.28µM	0	0	0	11.7µM
COc1ccccc1N1CCN(C(=O)C(Cc2ccccc2)NC(=O)C2CCCCC2)CC1 (stereo not drawn)	0	0	0	0	0	10µM
CC1(C)OC(=O)C(=CNNc2c(Cl)cc(Cl)cc2Cl)C(=O)O1	0	0	0	0	0	0
S=C(NCc1ccco1)Nc1cc(-c2ccccc2)[nH]n1	0	0	0	98	28	0
COc1ccccc1CNC1CCN(Cc2ccccc2)CC1	0	?	0	0	0	0
CC(CCN1C(N(C)C)=NC[C@@H]1C)c1ccccc1 (stereo partly drawn)	0	0	-	-	-	?
COc1cccc(CC(NC(C)=O)C(=O)NC2CCN(C(=O)Nc3ccc(C)cc3)CC2)c1 (stereo not drawn)	0	0	0	0	0	0
Cc1ccc2cc(CCNC(=O)c3cccc([N+](=O)[O-])c3)c(=O)[nH]c2c1C	0	?	0	0	0	0
Cc1ccc(CSCCNC(=O)c2ccc(C)cc2)cc1	0	0	0	0	0	13.1µM
Cc1ccc(-c2nc(P(=O)(c3ccccc3)c3ccccc3)c(N3CCOCC3)o2)cc1	0	10µM	0	0	0	10µM
CC1CCCC(C)N1C(=O)COC(=O)c1ccc2c(c1)OCO2 (stereo not drawn)	0	0	0	0	17	0
COc1ccc(C(=O)Nc2ccc3[nH]ncc3c2)cc1OC	0	0	0	0	0	0
CCOC(=O)c1ccc(NC(=O)CN2C(=O)C(CC)SC(CC)C2=O)cc1 (stereo not drawn)	0	0	0	0	0	0
CCc1nnc(NC(=O)Nc2ccc(Cl)cc2)s1	0	?	0	52	25	?
O=C(Nc1ccc(S(=O)(=O)N2CCOCC2)cc1)C1CC1	0	4.7µM	0	0	0	0
CC(Sc1nc(-c2ccccc2)cc(C(F)(F)F)n1)C(=O)N1CCCCC1 (stereo not drawn)	0	0	0	0	0	?
COc1ccc(-c2cc(C(=O)NCc3cccs3)no2)cc1	0	0	0	60	23	0
Cc1cccc(NC(=S)Nc2ccc(Oc3ccccc3)cc2)n1	0	9.3µM	?	0	0	0
O=[N+]([O-])c1cccc(C2=NC(c3ccccc3)CO2)c1 (stereo not drawn)	0	0	0	81	23	0

High-throughput results as filed in PubChem BioAssay.
